The values below come from PubChem BioAssay (NCI).

What all share (assay): NCI-60 one-dose screen, 48 h (100 = growth as untreated, 0 = no growth, -100 = all killed)
Experiment [1] concerns HCT-15 colon. Conditions: 10 µM.
For experiment [2], the system named is HT29 colon. Conditions: 10 µM.
Experiment [3] relates to SNB-75 CNS. Conditions: 10 µM.
The subject of experiment [4] is SNB-19 CNS. Conditions: 10 µM.
Experiment [5] concerns U251 CNS. Conditions: 10 µM.
For experiment [6], the system named is PC-3 prostate. Conditions: 10 µM.
Experiment [7] has as its system SK-MEL-5 melanoma. Conditions: 10 µM.
Experiment [8] relates to UACC-62 melanoma. Conditions: 10 µM unless noted.
The test system of experiment [9] is LOX IMVI melanoma. Conditions: 10 µM.
Experiment [10] deals with SK-MEL-28 melanoma. Conditions: 10 µM.
Experiment [11] has as its system SK-MEL-2 melanoma. Conditions: 10 µM.
The test system of experiment [12] is EKVX NSCLC. Conditions: 10 µM.
Experiment [13] has as its system SN12C renal. Conditions: 10 µM.
In experiment [14] the test system is TK-10 renal. Conditions: 10 µM unless noted.
The test system of experiment [15] is ACHN renal. Conditions: 10 µM.
In experiment [16] the test system is CAKI-1 renal. Conditions: 10 µM.
The test system of experiment [17] is A498 renal. Conditions: 10 µM.
The subject of experiment [18] is CCRF-CEM leukemia. Conditions: 10 µM.
In experiment [19] the test system is MOLT-4 leukemia. Conditions: 10 µM.
The test system of experiment [20] is UO-31 renal. Conditions: 10 µM.

The panel holds about 83,000 compounds, 20% with a hit somewhere; the sample as a whole holds those more often.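 Assay: single dose, 48 h. Readout: percent growth (0 = no net growth; negative = cell death). Active: <10.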 Unmarked numbers belong to inactive results. The source made the active and inactive calls.

Turning to `CCC(C)(C)C1CCC(O)CC1` (centres undefined), the growth is 88.9% in experiment [1]; 97.5% in experiment [2]; 100% in experiment [3]; 100% in [4]; 107% in [5]; 99.2% in experiment [6]. Besides, the growth in experiment [7] is 97.8%; in experiment [8], 98.2%; in experiment [9], 91.1%; in experiment [10], 114%; in [11] it was 103%; in experiment [12] it was 94.9%. Also, the growth in [13] was 98.7%; in [14], 98.7%; in experiment [15], 97.7%; in experiment [16], 115%; in experiment [17], 97.8%; in [18], 93.5%. The growth in experiment [19] was 106%.

As to `CCOC(=O)c1coc(C(=O)OCC)c1C(=O)OCC`, the growth in experiment [1] is 105%; in [2], 124%; in experiment [3] it was 92.3%; in experiment [4], 112%; in experiment [5], 102%; in experiment [6], 122%. The growth in experiment [7] was 108%; in [8], 112%; in [9], 108%; in experiment [10] it was 117%; in experiment [11] it was 126%; in experiment [12], 100%. In addition, the growth was 112% in experiment [13]; 96.5% in experiment [20]; 118% in [14]; 102% in [16]; 92.2% in experiment [17]; 112% in [18]. Moreover, the growth in [19] was 98.6%.

In the case of `CCCC(=O)c1cc(C)ccc1OC`, the growth in [1] is 100%; in experiment [2], 107%; in experiment [3], 94.9%; in [4], 114%; in experiment [5], 115%; in [6], 91.3%. Moreover, the growth is 104% in [7]; 95.5% in [8]; 109% in [9]; 105% in experiment [10]; 103% in experiment [11]; 117% in experiment [12]. The growth was 94.5% in experiment [13]; 104% in experiment [14]; 103% in experiment [15]; 104% in experiment [16]; 119% in experiment [17]; 96.5% in experiment [18].

For `Nc1ncnc2[nH]ncc12`, the growth is 5.92% (active) in experiment [1]; 12.3% in experiment [2]; 33.3% in experiment [3]; 71.3% in experiment [4]; 42.8% in [5]; 7.63% (active) in [6]. The growth in experiment [7] is 15%; in [8], -15.9% (active); in experiment [9] it was 1.37% (active); in [10], 28.5%; in [11], -14.1% (active); in [12] it was 30.4%. In addition, the growth in experiment [13] is 14%; in experiment [14], 1.19% (active); in [15] it was 8.29% (active); in [16], -9.29% (active); in experiment [17], 8.78% (active); in [18], 13.1%. Also, in experiment [19], the growth is 25.9%.

`COc1cc(-c2ccc(NC(=O)NC3CC3)c(OC)c2)ccc1NC(=O)NC1CC1`: the growth in [1] is 31.2%; in [2] it was 48.6%; in experiment [3], 89.4%; in experiment [4], 84.7%; in experiment [5], 37.4%; in experiment [6], 41.6%. The growth in [7] is 47.6%; in experiment [8] it was 70.7%; in experiment [9], 36.8%; in experiment [10] it was 86.7%; in [11], 96.3%; in experiment [12], 94.6%. Further, the growth was 91.6% in [13]; 46.5% in [20]; 99.6% in experiment [14]; 63.8% in [15]; 59.3% in experiment [17]; 47.8% in [18]. Further, the growth in [19] is 38.1%.

Consider `O=c1cc(-c2ccccc2)nc2cc(-c3ccco3)[nH]n12`, for which the growth is 67.8% in experiment [1]; 102% in experiment [2]; 79.4% in experiment [3]; 95.8% in [4]; 90.5% in [5]; 78.7% in [6]. Further, the growth in [7] was 83.1%; in experiment [8], 67.8%; in experiment [9] it was 86.1%; in [10], 88.6%; in experiment [11], 102%; in experiment [12], 89.7%. The growth in experiment [13] is 96%; in experiment [20], 74.6%; in [14], 124%; in experiment [15], 91%; in experiment [17], 82.1%; in [18], 78.7%. The growth in experiment [19] is 87%.

On to `NC(N)=Nc1cc2ccccc2c2ccccc12`, for which the growth in [1] is 85.7%; in experiment [2] it was 65.3%; in [3], 57%; in experiment [4], 82.2%; in [5] it was 79.4%; in experiment [6], 61.5%. For the same compound, the growth in experiment [7] was 85.9%; in experiment [8], 75%; in experiment [9], 74.9%; in experiment [10], 88.3%; in [11], 108%; in [12] it was 83.9%. The growth in experiment [13] was 80.5%; in [20], 57%; in [14], 105%; in experiment [15], 72.3%; in experiment [17], 59.3%; in experiment [18], 40.5%. Also, in [19], the growth was 41.6%.

`CCCC1(c2ccccc2)NC(=O)NC1=O` (centres undefined): the growth in experiment [1] is 108%; in experiment [2] it was 111%; in [3], 86.5%; in [4], 105%; in experiment [5] it was 113%; in experiment [6], 99%. The growth in experiment [7] is 99.3%; in experiment [8], 97.4%; in experiment [9], 105%; in [10] it was 104%; in [11] it was 103%; in experiment [12] it was 118%. The growth was 104% in experiment [13]; 95.2% in [14]; 103% in experiment [15]; 116% in experiment [16]; 121% in experiment [17]; 99.7% in experiment [18]. For the same compound, the growth in experiment [19] was 123%.

Take `Cc1ccc(C(=O)c2ccccc2)c(C)c1`: the growth in [1] was 105%; in experiment [2] it was 101%; in experiment [3] it was 84.4%; in [4], 111%; in experiment [5] it was 110%; in experiment [6] it was 98.3%. Further, the growth in experiment [7] is 107%; in [8], 102%; in [9], 93.7%; in experiment [10], 109%; in experiment [11] it was 108%; in experiment [12], 105%. In addition, the growth in experiment [13] was 99.2%; in [14] it was 109%; in [15] it was 103%; in experiment [16], 121%; in [17], 104%; in experiment [19], 116%.
